This note sets out measurements from ChEMBL document CHEMBL1201862, “PubChem BioAssay data set” (2004).

SMILES strings stand for the structures. Screen size: about 390,000 compounds; about 4,000 (1%) were called active. Another 7% or so got no clear call; they are omitted. The calls are words filed in the database; no cut-off is given here. This excerpt belongs to a sample that is enriched for actives.

The target in the assay is T1, DNA polymerase iota (Homo sapiens) (UniProt Q9UNA4).
T1 sequence (whole entry): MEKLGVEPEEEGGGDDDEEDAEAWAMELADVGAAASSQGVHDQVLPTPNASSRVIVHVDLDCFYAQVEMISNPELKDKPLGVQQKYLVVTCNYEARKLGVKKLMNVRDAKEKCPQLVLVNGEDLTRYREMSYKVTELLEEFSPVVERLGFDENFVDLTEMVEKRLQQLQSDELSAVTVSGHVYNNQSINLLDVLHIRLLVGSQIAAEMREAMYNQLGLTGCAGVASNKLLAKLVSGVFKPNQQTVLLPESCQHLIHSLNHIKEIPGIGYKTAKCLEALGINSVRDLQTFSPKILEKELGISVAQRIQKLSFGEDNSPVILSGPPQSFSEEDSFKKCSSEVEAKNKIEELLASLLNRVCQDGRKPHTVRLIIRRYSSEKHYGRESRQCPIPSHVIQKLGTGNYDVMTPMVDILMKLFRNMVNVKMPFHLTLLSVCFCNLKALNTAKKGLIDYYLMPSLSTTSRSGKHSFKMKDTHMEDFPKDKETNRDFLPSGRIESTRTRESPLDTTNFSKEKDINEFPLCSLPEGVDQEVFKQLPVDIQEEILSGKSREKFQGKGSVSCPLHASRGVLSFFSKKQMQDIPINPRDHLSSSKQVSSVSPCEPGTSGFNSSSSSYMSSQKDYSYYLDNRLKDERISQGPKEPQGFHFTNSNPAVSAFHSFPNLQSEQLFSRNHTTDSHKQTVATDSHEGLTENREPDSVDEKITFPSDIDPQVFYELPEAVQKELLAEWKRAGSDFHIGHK
Briefly: qHTS for Inhibitors of Polymerase Iota. [Related pubchem assays (depositor defined):AID588623]. It is filed as functional. On the technique in general: Quantitative high-throughput screening tests each substance at several concentrations.
Consider `COc1ccc(OC)c(/C=C/c2cccc3c2N(CCCCI)C=S3/C=C/c2cc(OC)ccc2OC)c1` (configuration not stated), for which the Potency is 70.8 µM (active).
The same measure for `Cl.NC(CCC(=O)O)C(=O)O` (configuration not stated): “inactive”.
